The values that follow come from PubChem BioAssay AID602195 (The Scripps Research Institute Molecular Screening Center, 2012).

Out of some 1,600 compounds screened, about 430 (27%) were called active. No stated cut-off is given here; in the data, active means inhibition above about 29%; inactive means the rest. A selection follows.

For the test, the target named is Melanocortin receptor 4 (Homo sapiens) (UniProt P32245). The test can be described thus: MC4R cAMP antagonists, retest, confirmation, cell-based, TR-FRET (AID 602195).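 Further: 0% = agonist stimulated wells alone and 100% = agonist stimulated wells plus saturating reference antagonist.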 Conditions: MC4R-expressing cells, MTII-stimulated cAMP, at 6.5 µM, hits give high values.
Chain of Melanocortin receptor 4 (Homo sapiens) (P32245 whole entry, looked up): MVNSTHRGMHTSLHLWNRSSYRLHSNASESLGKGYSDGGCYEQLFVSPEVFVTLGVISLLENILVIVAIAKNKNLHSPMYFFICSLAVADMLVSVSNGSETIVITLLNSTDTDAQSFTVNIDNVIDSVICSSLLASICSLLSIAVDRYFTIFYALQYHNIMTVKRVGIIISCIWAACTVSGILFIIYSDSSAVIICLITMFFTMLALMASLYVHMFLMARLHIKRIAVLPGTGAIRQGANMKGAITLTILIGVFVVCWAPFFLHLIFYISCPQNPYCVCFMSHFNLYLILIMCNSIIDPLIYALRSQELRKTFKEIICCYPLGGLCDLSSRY
For orientation: inhibition means the relative decrease from the control value, in per cent. For the compound `O=C1/C(=C\c2ccc([N+](=O)[O-])cc2)CS(=O)(=O)C/C1=C/c1ccc([N+](=O)[O-])cc1`, the inhibition was 31.9% (active).

For `COc1cccc(OC)c1C(=O)Nc1c(C(=O)N2CCN(c3ccccn3)CC2)oc2ccccc12`, the inhibition was -8.35% (inactive).

On to `O=C(Nc1nccs1)c1cc(S(=O)(=O)N2CCOCC2)c(Cl)cc1Cl`, for which the inhibition is 38.2% (active).

Regarding `COC(=O)[C@H](Cc1ccccc1)NC(=O)[C@@H]1C[C@H]1[C@@H](NC(=O)OCc1ccccc1)c1ccccc1`, the inhibition was 62.1% (active).

`Cc1ccc(OCC(=O)Nc2ccc(NC(=O)c3cccs3)cc2)c(C)c1`: the inhibition was -16.5% (inactive).

On to `COc1ccc(Cl)cc1-c1cc(C(=O)Nc2cc(OC)c(OC)c(OC)c2)[nH]n1`, for which the inhibition was -21.1% (inactive).

Turning to `COc1ccc(/C=N/OCC(=O)N(Cc2ccccc2)c2ccccc2C(=O)O)cc1`, the inhibition was 1.15% (inactive).

Turning to `COCCCNC(=O)/C(C#N)=C/c1c(N2CCCCCC2)nc2ccccn2c1=O`, the inhibition was 11.9% (inactive).

Consider `Cc1nc2ccccc2c(=O)n1NC(=O)c1ccc(Cl)c([N+](=O)[O-])c1`, for which the inhibition is 44.2% (active).

For `CC(C)Oc1c(Br)cc(Br)cc1/C=N/NC(N)=S`, the inhibition is 25.2% (inactive).

As to `CCCC(C(=O)n1nc(C)cc1C)C(NS(=O)(=O)c1ccc(C)cc1)c1ccccc1` (centres undefined), the inhibition was 13.1% (inactive).

Take `Cc1nnc(N/N=C/C2CC=CCC2)[nH]c1=O` (centres undefined): the inhibition is 2.83% (inactive).

For the compound `Cc1ccc(C)c(S(=O)(=O)N2CCN(CC(=O)Nc3ccc([N+](=O)[O-])cc3)CC2)c1`, the inhibition was -6.36% (inactive).

With `COc1ccc2sc(-c3ccc(S(C)(=O)=O)cc3)c(-c3ccc(C(N)=O)cc3)c2c1`, the inhibition was 27.4% (inactive).

For `Cc1ccc(NC(=O)COC(=O)CNC(=O)c2ccc(Cl)cc2Cl)cc1S(=O)(=O)N1CCOCC1`, the inhibition was 13.7% (inactive).

Consider `CC(NS(=O)(=O)c1ccc(Br)cc1)C(=O)NCC1CCCO1` (centres undefined), for which the inhibition is 0.92% (inactive).

For `Cc1ccc(S(=O)(=O)CCC(=O)OCC(=O)N(C)Cc2ccccc2)cc1`, the inhibition is 7.91% (inactive).

Consider `CN(CC(=O)NCCc1ccccn1)S(=O)(=O)c1ccc(Cl)cc1`, for which the inhibition was -19.7% (inactive).

Regarding `COc1ccc(C(C)C)cc1S(=O)(=O)Nc1ncn[nH]1`, the inhibition was 5.25% (inactive).

Consider `O=C(COC(=O)c1c2c(nc3ccccc13)CCCC2)c1ccc(Br)s1`, for which the inhibition is 13.6% (inactive).

In the case of `COc1ccc(C(C[N+](=O)[O-])n2nc(C)cc2C)cc1` (centres undefined), the inhibition is -13.7% (inactive).

Consider `CC(=O)Nc1ccc(Sc2ccccc2C(=O)N2CCCC2)cn1`, for which the inhibition is -13.6% (inactive).

With `Cc1c(CCC(=O)O)c(=O)oc2cc(OCc3ccc(Br)cc3)ccc12`, the inhibition is -0.06% (inactive).

As to `Cc1ccc(C(C(=O)NCC2CCCO2)N(C(=O)c2snc(C(N)=O)c2N)c2ccc(C(C)C)cc2)o1` (centres undefined), the inhibition is 10.5% (inactive).

Consider `Cc1ccc(CSc2nnc(-c3cnccn3)n2C)cc1`, for which the inhibition was 10.6% (inactive).

For the compound `Cc1ccccc1-c1n[nH]c(=S)n1/N=C/c1ccc(-c2ccccc2Br)o1`, the inhibition is 0.08% (inactive).

`COc1ccc(CCNC(=O)c2cnc(Cl)c(Cl)c2)cc1`: the inhibition is 35.6% (active).

Regarding `CCOC(=O)C(C)n1cnc2sc(C)c(C)c2c1=O` (centres undefined), the inhibition was 5.44% (inactive).

Consider `CC(C)(C)OC(=O)N1CCC(NC(=O)c2[nH]cnc2C(=O)N[C@@H](Cc2ccccc2)C(=O)OCc2ccccc2)CC1`, for which the inhibition was 55.3% (active).

As for `CCOC(=O)c1cc(C)nc(S(C)(=O)=O)c1C#N`, the inhibition was 29.6% (active).

As to `O=C(NCC1CCN(Cc2ccccc2Cl)CC1)Nc1cccc(Cl)c1`, the inhibition was -1.08% (inactive).

In the case of `C=Cn1c(C(=O)O)ccc1-c1ccc(OC)cc1`, the inhibition was -8.3% (inactive).

`Cc1ccc(NS(=O)(=O)c2ccc(C)c(NC(=O)COc3ccc4ccccc4c3)c2)c(C)c1`: the inhibition is 0.85% (inactive).

Take `N#Cc1c(-c2cccs2)nc(SCC(=O)c2ccc(Br)cc2)[nH]c1=O`: the inhibition was 19.2% (inactive).

Turning to `Cc1ccc(Sc2ccc(NC(=O)c3ccc(F)cc3)cc2C#N)cc1`, the inhibition is 24.9% (inactive).

Regarding `COc1ccc(Oc2c(Cl)cnn(-c3ccccc3)c2=O)cc1`, the inhibition is 72.2% (active).

With `COc1ccc(-c2nc3n(c(=O)c2C#N)CCS3)c(OC)c1`, the inhibition was -26.2% (inactive).

As for `O=C(OCC(=O)N1CCCCCC1)c1cnc(Cl)c(Cl)c1`, the inhibition is 35.9% (active).

On to `CCOC(=O)c1c(NC(=O)CCl)sc(C(=O)N(CC)CC)c1C`, for which the inhibition is 44.7% (active).

With `CC1(C)C(c2cccs2)=[N+]([O-])C2(CCCCC2=O)N1O` (centres undefined), the inhibition was -17.8% (inactive).

With `CCOc1ccc(Nc2nc(Cl)nc(N3CCN(c4ccc(OC)cc4)CC3)n2)cc1`, the inhibition is 33.7% (active).

On to `O=C(c1ccc2c(c1)N(Cc1ccc(F)cc1)C(=O)c1ccccc1S2(=O)=O)N1CCN(c2ccccn2)CC1`, for which the inhibition is -2.23% (inactive).

Turning to `O=C(COC(=O)Cn1cnc2ccccc2c1=O)NCC12CC3CC(CC(C3)C1)C2`, the inhibition is 30.5% (active).

`COc1ccc(-c2n[nH]c(C)c2-c2ccccc2OC)c(O)c1`: the inhibition is 0.3% (inactive).

Turning to `O=C(O)CCn1cc(/C=C/C(=O)c2ccc(Cl)cc2)c(-c2cccc(Br)c2)n1`, the inhibition is 13.2% (inactive).

Consider `O=C(NCCc1c[nH]c2ccccc12)c1cccc(Br)c1`, for which the inhibition is 3.64% (inactive).

Regarding `Cc1ccc(S(=O)(=O)N(C)CC(=O)OCC(=O)Nc2ccccc2)cc1`, the inhibition was 38.5% (active).

For `O=C(NC1=CC(=O)c2ccccc2C1=O)c1ccccc1`, the inhibition is 15.8% (inactive).

With `CC(=O)N1CCN(S(=O)(=O)c2c(F)cc(F)c(Cl)c2F)CC1`, the inhibition was 45.1% (active).

Turning to `Cc1ccc(NC(=O)C(C)OC(=O)Cc2c[nH]c3ccccc23)cc1S(=O)(=O)N1CCOCC1` (centres undefined), the inhibition was 5.56% (inactive).

For the compound `CCOC(=O)CSc1nc(N2CCOCC2)c2c(c1C#N)CC(C(C)C)OC2` (centres undefined), the inhibition was 8.67% (inactive).

With `O=C(Cn1nnc2ccccc2c1=O)Nc1cc(C(F)(F)F)ccc1N1CCOCC1`, the inhibition is -7.03% (inactive).

Take `Cc1ccc(-c2nnc(CN3CCN(C)CC3)o2)cc1`: the inhibition was 7.87% (inactive).

As to `Cc1ccc(NC(=O)c2c(NC(=O)CCC(=O)O)sc3c2CCCCC3)cc1`, the inhibition was 1.41% (inactive).
